Experimental findings from PubChem BioAssay (NCI) are described below.

Test systems include NCI-H23 lung; NCI-H226 lung; NCI-H322M lung; HOP-62 NSCLC; NCI-H460 lung; NCI-H522 lung; A549/ATCC NSCLC; 786-0 renal; COLO 205 colon; DU-145 prostate; K-562 leukemia; MALME-3M melanoma; MDA-MB-231 breast; RXF 393 renal; SF-268 CNS; SF-295 CNS; SF-539 CNS; UACC-257 melanoma; M14 melanoma.
What all share (experiment): NCI-60 one-dose screen, 48 h (100 = growth as untreated, 0 = no growth, -100 = all killed)
Common to all, as to conditions: 10 µM

The panel holds about 83,000 compounds, 20% with a hit somewhere; the sample as a whole holds those more often.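 For each line, cells grew in 96-well plates with the test compound present at a single concentration for 48 hours.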 Unmarked numbers belong to inactive results. The source made the active and inactive calls. How the source made its calls: active means growth percent below 10; inactive means the rest.

For `CSC[C@H](NC(=O)COc1cccc2cnccc12)C(=O)NC(Cc1ccccc1)C(O)C(=O)N1CSC[C@H]1C(=O)NC(C)(C)C` (stereo partly drawn), the growth in the test on NCI-H23 lung was 106%; in the test on NCI-H226 lung, 105%; in the test on NCI-H322M lung, 95.7%; in the test with HOP-62 NSCLC it was 110%; in the test with NCI-H460 lung, 125%; with NCI-H522 lung, 72.3%. The growth was 110% in the test on A549/ATCC NSCLC; 80.3% with 786-0 renal; 106% in the test with COLO 205 colon; 98.9% with DU-145 prostate; 107% in the test with K-562 leukemia; 105% with MALME-3M melanoma. Moreover, the growth in the test on MDA-MB-231 breast is 93.8%; with RXF 393 renal it was 100%; in the test on SF-268 CNS, 94.4%; with SF-295 CNS, 97.4%; in the test on SF-539 CNS, 103%; in the test on UACC-257 melanoma, 106%. The growth in the test on M14 melanoma is 99.3%.

Regarding `CNC(=O)c1ccccc1CC1(O)c2ccccc2Oc2ccccc21`, the growth was 71.5% in the test with NCI-H23 lung; 77% in the test with NCI-H226 lung; 51.8% with NCI-H322M lung; 71.4% in the test with HOP-62 NSCLC; 33.7% in the test on NCI-H460 lung; 24.8% in the test with NCI-H522 lung. For the same compound, the growth with A549/ATCC NSCLC was 41.8%; in the test on 786-0 renal, 74.8%; in the test on COLO 205 colon it was 38%; with DU-145 prostate, 61.3%; in the test with K-562 leukemia it was 22%; in the test on MALME-3M melanoma, 29.9%. The growth in the test on MDA-MB-231 breast is 66.3%; in the test on RXF 393 renal, 61.3%; in the test on SF-268 CNS it was 57.7%; in the test with SF-295 CNS it was 36.8%; in the test with SF-539 CNS, 56.5%; with UACC-257 melanoma, 58%. For the same compound, the growth with M14 melanoma is 42.2%.

On to `COc1cc(/C=N\Nc2ccccc2)ccc1OC(=O)c1ccccc1`, for which the growth in the test with NCI-H23 lung is 79.5%; in the test with NCI-H226 lung, 74.9%; in the test with NCI-H322M lung it was 59.8%; in the test on HOP-62 NSCLC, 77.8%; in the test with NCI-H460 lung it was 44.2%; with NCI-H522 lung, 20.6%. The growth in the test with A549/ATCC NSCLC was 68.6%; in the test with 786-0 renal it was 78.4%; in the test on COLO 205 colon it was 84.8%; in the test with DU-145 prostate, 55.3%; with K-562 leukemia it was 12%; in the test with MALME-3M melanoma, 89.5%. Besides, the growth is 86.3% in the test on MDA-MB-231 breast; 100% with RXF 393 renal; 57.5% in the test on SF-268 CNS; 50.5% with SF-295 CNS; 24.4% in the test on SF-539 CNS; 81.8% in the test on UACC-257 melanoma. Besides, in the test on M14 melanoma, the growth was 60.2%.

On to `NC(N)=Nc1cc2ccccc2c2ccccc12`, for which the growth with NCI-H23 lung is 86.7%; in the test with NCI-H226 lung, 89.5%; in the test on NCI-H322M lung, 98.7%; in the test on HOP-62 NSCLC, 101%; in the test with NCI-H460 lung, 86.8%; with NCI-H522 lung it was -49.2% (active). The growth in the test with A549/ATCC NSCLC was 27.8%; in the test on 786-0 renal, 90.6%; in the test on COLO 205 colon it was 44.9%; in the test on DU-145 prostate, 84.9%; in the test on K-562 leukemia it was 62.3%; with MALME-3M melanoma it was 76.2%. The growth in the test with MDA-MB-231 breast is 80.1%; in the test with RXF 393 renal, 78.8%; in the test on SF-268 CNS, 82.6%; in the test on SF-295 CNS, 55.9%; with SF-539 CNS, 89.1%; in the test on UACC-257 melanoma it was 1.37% (active). For the same compound, in the test on M14 melanoma, the growth is 85%.

Regarding `C=CCNC(=O)c1ccc(OC)cc1`, the growth in the test on NCI-H23 lung is 99.5%; with NCI-H226 lung, 99.4%; in the test on NCI-H322M lung, 98.5%; in the test on HOP-62 NSCLC, 109%; in the test with NCI-H460 lung it was 114%; in the test with NCI-H522 lung, -12.1% (active). In addition, the growth was 50.4% with A549/ATCC NSCLC; 107% in the test on 786-0 renal; 109% in the test with COLO 205 colon; 124% in the test on DU-145 prostate; 105% in the test with K-562 leukemia; 117% in the test on MALME-3M melanoma. The growth was 104% with MDA-MB-231 breast; 111% in the test on RXF 393 renal; 126% in the test with SF-268 CNS; 115% in the test on SF-295 CNS; 100% in the test on SF-539 CNS; 97.6% with UACC-257 melanoma. For the same compound, the growth in the test on M14 melanoma was 100%.

Regarding `Cc1c(O)cccc1O`, the growth in the test on NCI-H23 lung was 106%; in the test on NCI-H226 lung, 93.4%; in the test with NCI-H322M lung, 90.3%; with HOP-62 NSCLC, 92%; in the test with NCI-H460 lung, 114%; with NCI-H522 lung, 73.1%. The growth in the test with A549/ATCC NSCLC was 122%; in the test on 786-0 renal, 102%; with COLO 205 colon it was 116%; in the test with DU-145 prostate, 124%; in the test on K-562 leukemia it was 88.2%; in the test on MALME-3M melanoma it was 156%. Moreover, the growth in the test with MDA-MB-231 breast is 96.5%; in the test with RXF 393 renal it was 77.7%; in the test on SF-268 CNS, 112%; in the test on SF-295 CNS, 98.2%; in the test on SF-539 CNS, 103%; with UACC-257 melanoma, 108%. The growth with M14 melanoma was 105%.

Consider `O=C(O)C(O)c1ccccc1` (stereo not drawn), for which the growth in the test on NCI-H23 lung is 101%; in the test on NCI-H226 lung it was 99.1%; with NCI-H322M lung, 99.6%; with HOP-62 NSCLC, 116%; in the test on NCI-H460 lung, 107%; in the test with NCI-H522 lung, 103%. The growth was 105% in the test with A549/ATCC NSCLC; 98.8% with 786-0 renal; 109% in the test on COLO 205 colon; 106% with DU-145 prostate; 111% with K-562 leukemia; 99.9% with MALME-3M melanoma. Also, the growth with MDA-MB-231 breast was 107%; in the test on RXF 393 renal, 102%; with SF-268 CNS, 98.8%; in the test with SF-295 CNS it was 107%; in the test on SF-539 CNS, 94%; with UACC-257 melanoma, 102%. Moreover, the growth with M14 melanoma is 97.8%.
